In all, about 2,100 compounds went through this assay and about 300 (14%) were called active. Inconclusive results (about 2%) are left out.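 Rule for the calls: active = every replicate test run called active, with the signal falling and half-maximal concentration within twice the top valid dose; inconclusive = the replicate test runs disagree in their calls; inactive = every test run inactive, including effects in the opposite direction.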 Only a sample is shown. Entries with a potency or affinity are not part of this list.
Test: inhibitors of PGC1a acetylation in cells, dose response, cell-based, cherry-picked samples (AID 720514);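 note: 0% = neutral control wells and -100% = positive control wells; actives lower the acetylation signal so they count as inhibitors of PGC1a acetylation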
Conditions: U2OS PGC1a acetylation, AlphaLISA, overnight; series mostly up to 19.5 µM; activity change, negative = inhibition: at the top concentration

Activity change, negative = inhibition, inactive:
CCOC(=O)C1=CC[C@@H](c2ccc([N+](=O)[O-])cc2)N(S(=O)(=O)c2ccc(C)cc2)[C@H]1c1ccccc1 59.6% [at 10 µM]
Cc1ccc(-c2nnc(N3CCN(C(=O)COc4ccccc4)CC3)c3ccccc23)cc1 63.9%
CN1/C(=C\C(=O)c2cccc(S(=O)(=O)N3CCCCC3)c2)C(C)(C)c2ccccc21 45.8%
CCOc1ccccc1CN1CCN(C2CCC2)CC1CCO (centres undefined) 49.6%
CC(=O)c1cccc(N(C(=O)Cn2nnc3ccccc32)C(C(=O)NCc2ccccc2)c2ccccn2)c1 (centres undefined) 95.9%
COc1ccc(OC)c(NC(=O)CSc2nnc(-c3cccnc3)s2)c1 252%
COc1ccc(-c2nc(N)c(C#N)c(-c3cccnc3)c2C)cc1 159%
CCCOc1ccc(C(=O)Nc2cccnc2)cc1 133% [at 10 µM]
CCOC(=O)c1c(-c2ccc(C)cc2C)csc1NC(=O)CSc1nnnn1C 60.1%
CCOC(=O)c1oc2ccc(S(=O)(=O)N3CCC(C)CC3)cc2c1C 48.1%
O=C(CCCn1c(=O)[nH]c2cc(Cl)ccc2c1=O)NCCC1=CCCCC1 27.5%
C[C@@H]1CN([C@H](C)CO)C(=O)c2c(c3ccccc3n2C)-c2ccccc2CO[C@@H]1CN(C)C(=O)Nc1ccccc1C(F)(F)F 267%
COc1cc(OC)c2c(-c3cccc(-c4cccc(C)c4)c3)cc(=O)oc2c1 120% [at 10 µM]
COc1ccc(CCNC(=O)c2cc(-c3ccco3)on2)cc1OC 99.9% [at 10 µM]
O=C1OC(Oc2ccc(Br)cc2)(c2ccccc2)c2ccccc21 (centres undefined) 149%
CC(=O)c1ccc(NC(=O)N2CCc3ccccc3C2)cc1 225%
CC(=O)c1cccc(N(C(=O)c2cnccn2)C(C(=O)NCc2ccccc2)c2ccco2)c1 (centres undefined) 69.2%
C[C@H](CO)N1C[C@H](C)[C@@H](CN(C)Cc2ccc3c(c2)OCO3)Oc2ccc(NC(=O)Nc3ccc4c(c3)OCO4)cc2CC1=O 44.8%
C[C@H]1CN([C@@H](C)CO)C(=O)c2cccc(NC(=O)Nc3cccc4ccccc34)c2O[C@H]1CN(C)Cc1ccc(C(=O)Nc2ccccc2N)cc1 270%
C[C@H]1CN([C@@H](C)CO)C(=O)c2cccc(NC(=O)c3cnccn3)c2O[C@H]1CN(C)Cc1ccc(C(=O)Nc2ccccc2N)cc1 369% [at 21 µM]
C[C@@H]1CN([C@@H](C)CO)C(=O)Cc2cc(NC(=O)Cc3ccccc3)ccc2O[C@H]1CN(C)C(=O)Nc1ccccc1 34.5%
C[C@@H]1CN([C@@H](C)CO)C(=O)c2cccc(NC(=O)c3ccc(-c4nccs4)cc3)c2O[C@@H]1CN(C)C(=O)Nc1ccc(C(F)(F)F)cc1 10.9%
Cc1cc(Cn2nc(C(=O)NCc3cccc(C(F)(F)F)c3)cc2-c2ccccc2)on1 84.2%
C[C@@H]1CN([C@@H](C)CO)C(=O)c2c(c3ccccc3n2C)-c2ccccc2CO[C@@H]1CN(C)C(=O)Nc1cccc(C(F)(F)F)c1 90.9%
C=C/C=C/[C@@H]1C(=C)CN2[C@H]1[C@H](Cc1ccccc1)OC(=O)[C@@H]2Cc1ccccc1 59.2%
O=C(NCCC(c1ccccc1)c1ccccc1)c1ccc(Br)o1 108%
CC(C)[C@H](C)NC(=O)N(C)C[C@H]1OCc2ccccc2-c2c(n(C)c3ccccc23)C(=O)N([C@H](C)CO)C[C@H]1C 87.6%
COc1ccc2c(c1)CCc1c(C(=O)NCCCn3ccnc3)noc1-2 42.4%
Cc1ccc(S(=O)(=O)N[C@@H]2C=C[C@H](CC(=O)NCCN3CCCCC3)O[C@@H]2CO)cc1 48.1%
CCCCC(=O)Nc1ccc(C(=O)NCCCn2ccnc2)cc1 343%
OC[C@H]1O[C@@H](n2cnc3c(NCc4ccco4)ncnc32)[C@H](O)[C@@H]1O 67%
O=C(Nc1ccc(F)cc1)N1CCN(c2nc3ccccc3s2)CC1 99.3%
O=C(Nc1ccccc1F)N1CCCCN2[C@H](CO)[C@H](c3ccc(C#Cc4ccccc4)cc3)[C@H]2C1 8.04%
O=C(Nc1ccc(F)cc1)N1CCCCN2[C@@H](CO)[C@@H](c3ccc(C#Cc4ccccc4)cc3)[C@@H]2C1 32.9% [at 10 µM]
O=c1[nH]nc(SCCS(=O)(=O)c2ccc(F)cc2)n1-c1ccccc1 64.8%
Cc1cc(C)cc(N(CC(=O)NC2CC3CCC2C3)S(C)(=O)=O)c1 (centres undefined) 52.8%
O=C(CN1CCC(N2CCCCC2)CC1)N1CCCc2ccccc21 75.2%
CCCc1cc2c(cc1N(C)S(=O)(=O)c1ccccc1)OCO2 70.3%
Cc1ccc(NC(=O)CN2CCC(NC(=O)Cc3ccccc3)CC2)c(C)c1 132%
O=C(Nc1ccccc1-c1ccccc1)NC1CC2CCCC(C1)N2Cc1ccc(F)cc1 (centres undefined) 51.3%
Cc1nn2c(NCCCN3CCOCC3)c3c(nc2c1-c1ccccc1)CCC3 73.2%
COC(=O)c1cc2ccsc2n1CC(=O)Nc1cc(Cl)ccc1OC 77.8%
O=C(Cn1nc(C(=O)O)c2ccccc2c1=O)Nc1cccc(Br)c1 25.1%
Cc1ccc(/C(N)=N/OC(=O)c2ccco2)cc1 305%
CCCCN(CCCC)S(=O)(=O)c1ccc2oc(C(=O)N3CCOCC3)c(C)c2c1 114%
COC(=O)[C@@]1(C)[C@H]2C(=O)N(Cc3ccccc3)C(=O)[C@H]2[C@H]2CN=C(SCC3CC3)N21 45.1%
COc1ccc(-n2c(=O)c3c4c(sc3n3c(=S)[nH]nc23)CCC4)cc1 238%
CCOc1ccc(NC(=O)CN2CCC(n3cnc4cc(F)ccc43)CC2)cc1 93.8%
CO[C@@H](C(=O)N(C)C[C@H]1OCc2ccccc2-c2c(n(C)c3ccccc23)C(=O)N([C@H](C)CO)C[C@H]1C)c1ccccc1 104% [at 21 µM]
Cc1ccccc1NC(=O)c1nc(S(C)(=O)=O)ncc1Cl 46.6% [at 10 µM]
Cc1ccc(Cl)cc1NC(=O)Cn1nc(-c2cccs2)ccc1=O 77%
C[C@@H]1CN([C@H](C)CO)C(=O)c2c(c3ccccc3n2C)-c2ccccc2CO[C@@H]1CN(C)C(=O)Nc1ccc2c(c1)OCO2 102%
CC(Oc1ccc(Cl)cc1Cl)c1nc(-c2ccc(NC(=O)c3cccnc3)cc2)no1 (centres undefined) 232% [at 5 µM]
Cc1ccc(-c2nn(C)c(=O)c3ccccc23)cc1S(=O)(=O)NCCN(C)C 32%
O=C(C[C@H]1CC[C@H](NC(=O)NC2CCCCC2)[C@H](CO)O1)NCc1ccc(Cl)cc1 39.8%
CCCCSc1ccc(NC(=O)c2cccnc2)cc1 221%
CCn1c(SCC(N)=O)nnc1C(C)C 47.9%
O=C1NC(=Nc2ccccc2Cl)S/C1=C\c1cccc([N+](=O)[O-])c1O 47.6%
CC1(Cc2ccc(Cl)s2)C(=O)Nc2c(Cl)ccc(Cl)c21 (centres undefined) 39.8%
O=C(NCc1ccccc1)N1CCC(n2cnc3cc(F)ccc32)CC1 143%
COc1ccc(C(=O)NN(C)c2nc(-c3ccccc3)cc(C)c2S(C)(=O)=O)cc1 45.8%
O=C(NCc1ccccc1)c1ccc(NC(=O)C2CC2)cc1 68.6%
CSc1nn(-c2ccc(C(=O)OC(C(=O)NC(N)=O)C(C)C)cc2)c(=S)s1 (centres undefined) 60.7%
CC(=O)Nc1ccc(NC(=O)CN(c2cc(Cl)ccc2Cl)S(C)(=O)=O)cc1 264%
Cc1nc(N2CCN(S(=O)(=O)c3ccc(F)cc3)CC2)c2c(-c3cccs3)csc2n1 57.9%
Cc1ccc(S(=O)(=O)NC(CC(C)C)C(=O)N2CCCCCCC2)cc1 (centres undefined) 129%
Nc1ccccc1Oc1ncc(C(F)(F)F)cc1Cl 66.8% [at 10 µM]
O=[N+]([O-])c1ccc(S(=O)(=O)c2cccc(C(F)(F)F)c2)nc1 88.2% [at 10 µM]
CCOC(=O)c1sc2nc(C)nc(NCc3ccccc3OC)c2c1C 33.3%
CCO[C@H]1OC(C(=O)Nc2ccccc2)=C[C@@H](c2csc3ccccc23)[C@@H]1CCCO 53.7%
O=C(NCCCN1CCOCC1)c1ccccc1N1C(=O)[C@@H]2Cc3c([nH]c4ccccc34)C(c3ccccc3)N2C1=O (some centres undefined) 76.8% [at 10 µM]
O=C(Cc1ccccn1)NCC[C@@H]1CC[C@H](NC(=O)Nc2ccc(C(F)(F)F)cc2)[C@@H](CO)O1 3.56%
O=C(Cc1ccccn1)NCC[C@@H]1CC[C@@H](NC(=O)Nc2ccc(C(F)(F)F)cc2)[C@@H](CO)O1 -20.7%
Cc1cccc2sc(N3CCN(C(=O)c4cccs4)CC3)nc12 45.5%

From PubChem BioAssay AID720514 (Broad Institute, 2013)
